Hit rate of the full screen: of about 16,000 compounds, about 5,100 (32%) were called active. Inconclusive results (about 25%) are left out. The list shows a part of the results. A number with no mark means an inactive call. Calls come from the whole dose curve; as a rule, active = well fitted curve in the direction sought with a large enough effect; inconclusive = small, poorly fitted or top-dose-only effect, or effect the other way; inactive = no such curve, though single readings can be large or run the other way.
% is set by controls: 0 for no effect and ±100 for the full control effect.

Chain of Cytochrome P450 3A4 (Homo sapiens) (P08684 whole entry, looked up): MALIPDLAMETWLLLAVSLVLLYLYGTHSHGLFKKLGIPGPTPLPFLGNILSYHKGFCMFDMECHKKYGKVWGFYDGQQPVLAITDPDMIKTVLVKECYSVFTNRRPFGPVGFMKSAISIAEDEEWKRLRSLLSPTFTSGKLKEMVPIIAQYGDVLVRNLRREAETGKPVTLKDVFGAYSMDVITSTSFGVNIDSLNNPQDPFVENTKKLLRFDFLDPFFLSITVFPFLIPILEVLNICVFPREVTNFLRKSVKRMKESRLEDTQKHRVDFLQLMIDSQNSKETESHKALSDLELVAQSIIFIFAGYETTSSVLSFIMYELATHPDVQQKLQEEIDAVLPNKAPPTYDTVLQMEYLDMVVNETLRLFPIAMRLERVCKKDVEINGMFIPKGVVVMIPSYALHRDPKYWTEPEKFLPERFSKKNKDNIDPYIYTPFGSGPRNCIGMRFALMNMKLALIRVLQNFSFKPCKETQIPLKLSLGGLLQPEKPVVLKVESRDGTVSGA

The assay concerns the target Cytochrome P450 3A4 (Homo sapiens) (UniProt P08684). The experiment in a line: Cytochrome panel assay with activity outcomes. As to conditions: recombinant CYP, pro-luciferin dealkylation, luminescence, p450-cyp3a4; series mostly up to 57.1 µM.
Broadly, the AC50 is the midpoint of the concentration-response curve, whichever way the signal moves. `O=C1CCCCC(=O)c2ccccc2N1`: the AC50 result was “inactive”. Regarding `CC(C)n1nnnc1-c1cc(Cl)cc(Cl)c1`, the activity, negative = inhibition was 11.3% [at 2.29 µM].

As to `CCCCc1cc(=O)oc2cc(OCC(=O)N(CC)CC)ccc12`, the AC50 entry was “inactive”. For `COC(=O)N1CCC2(CC1)CN(C(=O)Nc1ccccc1)C2`, the AC50 entry is “inactive”. As for `Nc1ccc(S(=O)(=O)Nc2nccs2)cc1`, the activity, negative = inhibition was -15.7% [at 25.6 µM].

For `Fc1ccc(C(OCCCc2cnc[nH]2)c2ccc(F)cc2)cc1`, the half-maximal activity concentration (AC50) is 0.794 µM (active).

With `COc1ccc(-c2cc(=O)c3c(O)cc(O)cc3o2)cc1`, the AC50 is 2.51 µM (active).

Regarding `O=C(N/N=C/c1ccccn1)c1ccc(Br)o1`, the AC50 entry was “inactive”. With `CC(=O)N1CCC2(CC1)CN(c1ccncc1)C2`, the AC50 result was “inactive”. The same measure, in the same setting: in the case of `C[C@@H](C(=O)Nc1ccc2ccccc2c1)[C@H]1C[C@]1(C)[C@H](NS(=O)(=O)c1ccc(-c2ccccc2)cc1)c1ccccc1` it was 10 µM (active); in that of `CN1CCN(NC(=O)CN2C(=O)/C(=C/c3c(Cl)cccc3Cl)SC2=S)CC1`, 14.1 µM (active). For the molecule `CC(=O)c1cc(NC(=O)c2ccccc2)c(=O)oc1/C=C/N(C)C`, the AC50 is 25.1 µM (active). On to `O=c1c(-c2cccs2)nc2cncnc2n1Cc1ccc(F)cc1`, for which the half-maximal activity concentration (AC50) was 12.6 µM (active). On to `O=C(CSCc1c(F)cccc1Cl)NCC1CCCO1` (stereo not given), for which the AC50 entry is “inactive”. Regarding `CCOC(=O)N/N=C1/C[C@@H](O)[C@@H](O)[C@@H]2[C@@H]3C(=O)N(CC)C(=O)[C@H]3CC[C@H]12`, the activity, negative = inhibition is -6.5% [at 11.4 µM]. Same read-out and setting: in the case of `Cc1cc(Cc2cc(C)cc(C(C)(C)C)c2O)c(O)c(Cc2cc(C)cc(C(C)(C)C)c2O)c1` it was -19.8% [at 11.4 µM]. As to `Clc1ccc(/C=N/c2c(-c3ccc(Cl)cc3)nc3n2CCS3)cc1`, the activity, negative = inhibition is -12.1% [at 2.29 µM]. In the case of `CC(CCc1ccccc1)NC(=O)C(=O)NCCO` (stereo not given), the AC50 entry is “inactive”.

`COc1cc(-c2nc3ccccn3c2/N=C/c2ccccc2)ccc1O`: the half-maximal activity concentration (AC50) is 7.08 µM (active). Take `COC(=O)[C@@]1(Cc2ccccc2)[C@H]2c3cc(C(=O)N4CCCC4)n(Cc4ccc(O)c(OC)c4)c3C[C@H]2CN1C(=O)c1ccccc1`: the AC50 was 2 µM (active). On the same count and under the same terms, the result for `N[C@H](CCC(=O)N[C@H](CSN=O)C(=O)NCC(=O)O)C(=O)O` reads “inactive”; that for `Cc1cccc(C)c1NC(=O)/C(C#N)=C/c1cccs1`, 20 µM (active); that for `CC(C)N=c1scc(-c2ccco2)n1/N=C/c1ccc(O)c(O)c1`, 12.6 µM (active).

For the molecule `C=CC[C@@H]1C=C[C@H](Oc2ccc(C)cc2)[C@H](COC(=O)NCc2cccc3ccccc23)O1`, the half-maximal activity concentration (AC50) is 3.16 µM (active). Turning to `O=C(O)[C@H]1CCCC[C@@H]1c1c2ccc(=O)c(O)c-2oc2c(O)c(O)ccc12`, the activity, negative = inhibition is -5.27% [at 11.4 µM].

In the case of `O=[N+]([O-])c1ccc(/C=N/N/C(=N/c2ccccn2)c2ccccn2)cc1`, the AC50 result is “inactive”. In the case of `Nc1nc(-c2ccccc2)c(-c2ccccc2)s1`, the activity, negative = inhibition is -8.94% [at 2.29 µM]. On to `Clc1ccc(CSc2nccn2Cc2ccccc2)cc1`, for which the AC50 is 7.08 µM (active). For `COc1ccc2oc(-c3ccc(C)c(NC(=O)CSc4ccc(Cl)cc4)c3)nc2c1`, the concentration at half-maximal activity (AC50) was 11.2 µM (active). For `COc1ccc(CCC(C)NC2C3CC4CC(C3)CC2C4)cc1` (stereo not given), the activity, negative = inhibition is -2.79% [at 2.29 µM]. As for `COc1ccc(-n2c(=O)cnc3cnc(Oc4ccccc4)nc32)cc1`, the AC50 was 15.8 µM (active). As for `c1ccc(Cn2c(CN3CCCC3)nc3ccccc32)cc1`, the activity, negative = inhibition was -12.3% [at 2.29 µM].

For `Cc1cc(C)c(S(=O)(=O)Nc2cccc(C(F)(F)F)c2)c(C)c1`, the concentration at half-maximal activity (AC50) was 12.6 µM (active).

In the case of `COCC(=O)N1CCC2(CCCN(C(=O)Nc3cccc(F)c3)C2)CC1`, the AC50 result is “inactive”. Regarding `c1ccc([C@@H]2CN3CCSC3=N2)cc1`, the AC50 result was “inactive”. For `O=C(O)CC12C[C@H]3C[C@@H](CC(O)(C3)C1)C2`, the activity, negative = inhibition was -10.4% [at 11.4 µM]. Consider `O=C(O)Cc1c[nH]c2ccc(O)cc12`, for which the AC50 entry was “inactive”.

Take `CO/N=C\c1ccc(C(=O)N2[C@H](c3ccc(C)cc3)[C@@H](C)CC[C@H]2C(=O)OC)cc1`: the AC50 was 3.16 µM (active). Consider `N#CCSc1ncnc2c1cnn2CCO`, for which the AC50 entry was “inactive”. Take `Cc1ccc(C(=O)NC(=S)Nc2cccc3nsnc23)cc1`: the AC50 entry was “inactive”. Regarding `COc1ccc(NC(=O)N2CCCC3(CCN(C(=O)c4ccco4)CC3)C2)cc1`, the AC50 is 15.8 µM (active). The same measure, in the same setting: the result for `CN1CCN(NC(=O)c2cccc(F)c2)CC1` reads “inactive”; that for `COCCn1c(=O)c(-c2cccs2)nc2cnc(N(C)C)nc21`, 7.94 µM (active); that for `CCN(CC)C(=O)CSc1nnc(-c2ccco2)n1N`, “inactive”. The same measure, in the same setting: the result for `COc1cccc([C@H]2Oc3ccc(OC)cc3/C(=N\OC[C@@H](O)[C@@H]3O[C@@H]4OC(C)(C)O[C@@H]4[C@H]3O)[C@@H]2O)c1` reads 3.98 µM (active); that for `Cn1cc(-c2nc3cnc(Oc4ccccc4)nc3n(Cc3cccs3)c2=O)c2ccccc21`, “inactive”. On to `COc1ccc(C2C3=C(CC(C)(C)CC3=O)Oc3ncn(CC(C)C)c(=N)c32)cc1` (stereo not given), for which the concentration at half-maximal activity (AC50) is 12.6 µM (active). Take `COc1ccc(NC(=O)CCNS(=O)(=O)c2ccc3c(c2)CCC(=O)N3)cc1`: the AC50 is 15.8 µM (active). Consider `Clc1ccccc1-c1nc(N/N=C/c2cccnc2)c2ccccc2n1`, for which the AC50 is 1.41 µM (active). On to `CCOc1ccc(C(=O)Nc2ccc(Cl)cn2)cc1Cl`, for which the AC50 result was “inactive”. As for `O=c1ccnc(SCc2ccc(Cl)cc2)[nH]1`, the activity, negative = inhibition was -11.7% [at 11.4 µM]. In the case of `Cc1ccc(NC(=O)NNS(=O)(=O)c2ccc(Br)cc2)cc1`, the AC50 entry is “inactive”. Still for that read-out and setting: in the case of `CN(C)S(=O)(=O)Oc1ccsc1C(=O)Nc1cccc(Cl)c1` it was 10 µM (active); in that of `O=C(NCCc1ccc(Cl)cc1)C1CCN(S(=O)(=O)N2CCC3(CC2)OCCO3)CC1`, 3.55 µM (active); in that of `CCOc1c2ccc(C(=O)NCCCCc3ccccc3)cc2nn1C`, “inactive”. The same measure, in the same setting: the result for `O=C1C[C@@H](O)[C@@H](O)[C@H]2[C@@H]3C(=O)N(Cc4ccc5c(c4)OCO5)C(=O)[C@@H]3CC[C@H]12` reads 3.98 µM (active); that for `COc1ccc(-c2cc(C(F)(F)F)nc(NCc3cccnc3)n2)cc1`, 4.47 µM (active). In the case of `C=CC[N+]1(CC#CCOC(c2ccccc2)c2ccccc2)CCOCC1`, the AC50 result is “inactive”. Consider `CN(C)c1ncc2nc(-c3ccc(Cl)cc3)c(=O)n(C[C@H]3CCCO3)c2n1`, for which the AC50 entry was “inactive”.

`CC(=O)c1c(N2CCC(C(N)=O)CC2)nc(=S)n(-c2ccccc2)c1C`: the activity, negative = inhibition is 28.2% [at 2.29 µM]. On to `O=C(/C=C/c1ccc(Br)cc1)NC1CCCCCC1`, for which the activity, negative = inhibition is -12.6% [at 11.4 µM]. Consider `CN1CCN(CC(=O)N2c3ccccc3C(=O)Nc3cccnc32)CC1`, for which the AC50 entry is “inactive”. Turning to `Cc1cc(=O)oc2cc(O)c(CN(C)CC(=O)O)cc12`, the activity, negative = inhibition was -2.73% [at 11.4 µM]. Turning to `COc1ccc(C(C(=O)NC2CCCCC2)N(C(=O)CCCC(=O)Nc2ccccn2)c2ccc3c(c2)OCCO3)cc1` (stereo not given), the AC50 is 1.26 µM (active). Consider `O=C(NCCNC[C@@H](O)COc1ccc(O)cc1)N1CCOCC1`, for which the AC50 entry is “inactive”.

Turning to `O=C(O)CC[C@@H](NC(=O)c1ccccc1C(=O)O)C(=O)O`, the AC50 result was “inactive”. `COC(=O)c1c(C)[nH]c(C)c1C(=O)c1ccccc1Cc1ccccc1`: the AC50 is 1 µM (active). Same read-out and setting: in the case of `CN1CCN(C(c2ccccc2)c2ccccc2)CC1` it was “inactive”; in that of `Cn1ncc(C#N)c1/N=C/N1CCCCCC1`, “inactive”; in that of `CCC#CCOCC(=O)Nc1ccccc1`, “inactive”. For the molecule `Cc1[nH]c2c(C)cccc2c1CCNC(=O)c1ccc2c(c1[N+](=O)[O-])C(=O)c1ccccc1C2=O`, the half-maximal activity concentration (AC50) was 3.16 µM (active). Regarding `O=S(=O)(c1ccccc1)N1CCC[C@@]2(CCN(Cc3nccs3)C2)C1`, the AC50 was 3.16 µM (active).

For `O=c1[nH]c(=O)n([C@@H]2C[C@H](O)[C@H](CO)O2)cc1C(F)(F)F`, the AC50 entry is “inactive”. Consider `C=CCn1c(Cc2ccc(OC)cc2)nnc1SCC(=O)c1cccc([N+](=O)[O-])c1`, for which the AC50 was 1.41 µM (active).

`Cn1ncc([N+](=O)[O-])c1C(=O)Nc1ccc2c(c1)OCCO2`: the AC50 entry was “inactive”. As to `CC1=C(C(N)=O)C(c2ccccn2)n2nc(SCc3ccccc3Cl)nc2N1` (stereo not given), the half-maximal activity concentration (AC50) is 6.31 µM (active). Regarding `O=C(O)[C@@H](O)[C@@H](O)[C@@H](O[C@H]1O[C@@H](CO)[C@@H](O)[C@@H](O)[C@@H]1O)[C@@H](O)CO`, the activity, negative = inhibition is 1.47% [at 25.6 µM].

With `COCCn1c(Cc2ccccc2)nnc1SCc1nc2ccccc2c(=O)[nH]1`, the concentration at half-maximal activity (AC50) was 3.16 µM (active). In the case of `Cc1ccc(=O)n(-c2ccccc2)c1`, the AC50 entry was “inactive”.

On to `O=C1COc2ccccc2CN1`, for which the activity, negative = inhibition is 5.27% [at 2.29 µM].

As for `CCCCOc1ccc(/C=C/C(=O)NCCc2nc3ccccc3[nH]2)cc1`, the AC50 was 12.6 µM (active).

As to `CCc1ccc(C2=Nn3c(nnc3-c3cccs3)SC2)cc1`, the concentration at half-maximal activity (AC50) was 25.1 µM (active). With `N=C(N)SCC(=O)O`, the activity, negative = inhibition was -3.45% [at 11.4 µM].

Take `Nc1cccc2cnccc12`: the AC50 is 7.94 µM (active). For `Fc1ccc(Nc2ncncc2-c2ccccc2C(F)(F)F)cc1`, the concentration at half-maximal activity (AC50) is 0.398 µM (active). With `CC(=O)Nc1ccc2c(c1)OCCOCCOc1cc(NC(C)=O)ccc1OCCOCCOCCO2`, the AC50 entry was “inactive”. For the molecule `CCOc1cc(CNCCCN2CCOCC2)cc(Br)c1OCC(=O)Nc1cccc(C(F)(F)F)c1`, the half-maximal activity concentration (AC50) is 4.47 µM (active). `CCn1c(C)cc(/C=C2\NC(=O)N(Cc3ccc(Cl)cc3)C2=O)c1C`: the AC50 is 1.58 µM (active). Turning to `CN(C)Cc1ccccc1-c1nc(NCc2ccccc2)c2ccccc2n1`, the AC50 was 12.6 µM (active). `Cc1c(Cl)c(S(N)(=O)=O)cc(S(N)(=O)=O)c1NC(=O)c1ccc(Cl)cc1`: the activity, negative = inhibition was 3.55% [at 11.4 µM]. Turning to `Cc1ccc(C2CC(=O)c3cnc(N4CCc5ccccc5C4)nc3C2)cc1` (stereo not given), the activity, negative = inhibition is -6% [at 2.29 µM]. In the case of `CC(C)C(=O)NCCc1nc2ccccc2n1CCCOc1ccc(Cl)cc1`, the AC50 was 11.2 µM (active). Regarding `c1ccc(-c2csc3ncn4cnnc4c23)cc1`, the AC50 entry is “inactive”. As for `O=C1C(O)=C(O)C(=O)C(O)=C1O`, the AC50 result is “inactive”. With `Cc1cc(C(=O)Nc2c(C)n(C)n(-c3ccccc3)c2=O)c2ccccc2n1`, the AC50 result was “inactive”.

The values are drawn from PubChem BioAssay AID1851 (National Center for Advancing Translational Sciences (NCATS), 2009).
